Measurements taken from PubChem BioAssay AID588853 (National Center for Advancing Translational Sciences (NCATS), 2011).
The source made the active and inactive calls.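 The calls were made as follows: active = glucocerebrosidase seen by eye moving to lysosomes in immunostained patient skin cells after 5 µM compound; inconclusive = microscope result judged unclear; inactive = no movement seen.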

Biological target: Lysosomal acid glucosylceramidase (Homo sapiens) (UniProt P04062)
Experiment: qHTS for Activators of Human Glucocerebrosidase as a Potential Chaperone Treatment of Gaucher Disease: Fibroblast Translocation
Conditions: Gaucher patient fibroblasts, GCase lysosomal translocation, immunofluorescence
Source text: Glucocerebrosidase (GCase) catalyzes the hydrolysis of beta-glucocerebroside to glucose and ceramide in lysosomes. Mutations in the glucocerebrosidase gene result in Gaucher disease, an autosomal recessive lysosomal storage disorder. Many of the mutations encountered in patients with Gaucher disease are missense alterations that may cause misfolding, decreased stability and/or mistrafficking of this lysosomal protein. […] However, the enhancement of enzyme activity by the chaperone action of an enzyme inhibitor must be balanced against the direct inhibition of the enzyme. An enzyme activator could also function as a chaperone by binding to the enzyme and helping to correct its misfolding and mistrafficking. Activators for GCase have not yet been identified, and they may have better therapeutic potential than inhibitors. Therefore the discovery and development of chemical activators may provide a new strategy for the chaperone therapy. The probe that has been identified was tested in a chaperone translocation experiment in human fibroblasts. This assay attempts to quantitate translocated glucocerebrosidase protein in patient-derived fibroblasts following extended compound incubation. The fibroblasts tested in this experiment were homozygous either for N370S glucocerebrosidase or wildtype GCase. NIH Chemical Genomics Center [NCGC] […]

Lysosomal acid glucosylceramidase (Homo sapiens), sequence (P04062 whole entry N409S): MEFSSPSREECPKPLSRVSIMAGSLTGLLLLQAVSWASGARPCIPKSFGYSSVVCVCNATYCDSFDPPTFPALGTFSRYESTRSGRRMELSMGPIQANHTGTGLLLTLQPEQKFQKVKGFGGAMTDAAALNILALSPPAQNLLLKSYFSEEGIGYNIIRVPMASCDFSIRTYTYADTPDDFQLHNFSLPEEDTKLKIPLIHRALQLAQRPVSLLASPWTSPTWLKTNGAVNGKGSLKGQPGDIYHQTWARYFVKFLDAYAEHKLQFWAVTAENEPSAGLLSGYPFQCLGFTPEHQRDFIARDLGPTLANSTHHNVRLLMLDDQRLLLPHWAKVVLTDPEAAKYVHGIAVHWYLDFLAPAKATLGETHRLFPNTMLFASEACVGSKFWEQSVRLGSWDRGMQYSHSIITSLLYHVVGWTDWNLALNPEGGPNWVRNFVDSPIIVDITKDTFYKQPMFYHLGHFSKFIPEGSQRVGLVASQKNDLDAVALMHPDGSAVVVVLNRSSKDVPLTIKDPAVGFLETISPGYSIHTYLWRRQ

Question: How did the outcome turn out when `CN(C(=O)CNC(=O)c1ccccc1OCC(=O)Nc1ccc(Br)cc1)c1ccccc1` was run?
Answer: Its outcome is “active; yes”.

Question: How did the outcome turn out when `C#Cc1ccc(NC(=O)c2cnn3c(C)cc(C)nc23)cc1` was run?
Answer: Its outcome is “active; yes”.
